# Laboratory results as given in paper PMC7862700, “An all-to-all approach to the identification of sequence-specific readers for epigenetic DNA modifications on cytosine”.
# Tests used:
# Test in all cases: DAPPL (digital affinity profiling via proximity ligation, sequencing); 10 mM Tris-HCl pH 7.5, 50 mM NaCl, 1 mM DTT, 4% glycerol, room temperature, 30 min; GST-TFs on glutathione beads, 16-mer random dsDNA library, 0.1% formaldehyde crosslink after washing; high values mean tight binding
# [1] = biological target: T1, FLI1 (Homo sapiens, UniProt Q01543 1-452); settings: protein: recombinant; tags: N-terminal GST; dsDNA, one strand shown
# T1 sequence: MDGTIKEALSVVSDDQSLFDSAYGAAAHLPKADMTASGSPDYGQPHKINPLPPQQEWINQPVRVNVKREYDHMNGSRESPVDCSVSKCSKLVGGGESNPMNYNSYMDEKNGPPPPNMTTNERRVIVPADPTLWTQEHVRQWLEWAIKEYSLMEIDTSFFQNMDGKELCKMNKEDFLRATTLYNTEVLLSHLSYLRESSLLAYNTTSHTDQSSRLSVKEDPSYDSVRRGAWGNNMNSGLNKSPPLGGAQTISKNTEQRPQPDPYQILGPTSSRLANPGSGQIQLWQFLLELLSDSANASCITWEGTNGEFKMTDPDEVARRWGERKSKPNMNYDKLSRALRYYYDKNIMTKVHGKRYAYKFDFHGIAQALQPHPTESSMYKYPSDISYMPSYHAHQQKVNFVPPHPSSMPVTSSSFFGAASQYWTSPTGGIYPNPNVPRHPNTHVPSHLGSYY
# Outline: (§1)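 Beads coated with glutathione captured GST-fused human transcription factors that had been expressed in yeast, and the factors were then given DNA barcodes and pooled with a tag-only sample. The pools were incubated with 200 nmole of a random double-stranded 16-mer DNA library in Tris/NaCl/DTT/glycerol buffer for 30 min at room temperature, washed, crosslinked with 0.1% formaldehyde and proximity-ligated with BsaI/T4 ligase at 37 °C for 1 h. PCR amplification and Illumina NextSeq500 sequencing came last. Binding signal is each hexamer's read frequency for a factor divided by its frequency for the tag-only sample.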
# [2] = biological target: T2, ELK1 (Homo sapiens, UniProt P19419 1-428); settings: protein: recombinant; tags: N-terminal GST; dsDNA, one strand shown
# T2 sequence: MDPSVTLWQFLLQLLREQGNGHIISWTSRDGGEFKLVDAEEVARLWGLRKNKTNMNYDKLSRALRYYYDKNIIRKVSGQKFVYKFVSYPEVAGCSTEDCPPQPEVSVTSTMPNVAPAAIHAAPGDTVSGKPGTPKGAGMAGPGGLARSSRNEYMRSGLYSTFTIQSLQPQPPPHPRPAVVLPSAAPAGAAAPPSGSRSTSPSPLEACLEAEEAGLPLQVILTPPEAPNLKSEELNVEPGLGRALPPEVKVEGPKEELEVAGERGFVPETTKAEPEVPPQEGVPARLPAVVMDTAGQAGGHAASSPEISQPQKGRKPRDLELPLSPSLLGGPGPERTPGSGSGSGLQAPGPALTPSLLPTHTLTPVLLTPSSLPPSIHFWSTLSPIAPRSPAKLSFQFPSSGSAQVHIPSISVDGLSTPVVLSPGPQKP
# Outline: as §1
# [3] = biological target: T3, GABPA (Homo sapiens, UniProt Q06546 1-454); settings: protein: recombinant; tags: N-terminal GST; dsDNA, one strand shown
# T3 sequence: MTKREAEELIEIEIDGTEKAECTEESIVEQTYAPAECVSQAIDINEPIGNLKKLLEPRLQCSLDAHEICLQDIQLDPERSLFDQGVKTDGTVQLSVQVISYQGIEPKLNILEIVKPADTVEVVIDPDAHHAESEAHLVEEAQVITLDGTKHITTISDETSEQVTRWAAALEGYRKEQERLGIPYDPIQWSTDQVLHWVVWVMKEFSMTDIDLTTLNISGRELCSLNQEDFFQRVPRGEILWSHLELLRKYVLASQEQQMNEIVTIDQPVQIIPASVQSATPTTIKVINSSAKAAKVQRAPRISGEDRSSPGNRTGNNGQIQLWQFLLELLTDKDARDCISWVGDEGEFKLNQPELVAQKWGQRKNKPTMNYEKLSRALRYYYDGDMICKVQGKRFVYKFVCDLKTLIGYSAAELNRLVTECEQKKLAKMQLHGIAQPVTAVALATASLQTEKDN
# Outline: as §1
# [4] = biological target: T4, ERG (Homo sapiens, UniProt P11308 1-479); settings: protein: recombinant; tags: N-terminal GST; dsDNA, one strand shown
# T4 sequence: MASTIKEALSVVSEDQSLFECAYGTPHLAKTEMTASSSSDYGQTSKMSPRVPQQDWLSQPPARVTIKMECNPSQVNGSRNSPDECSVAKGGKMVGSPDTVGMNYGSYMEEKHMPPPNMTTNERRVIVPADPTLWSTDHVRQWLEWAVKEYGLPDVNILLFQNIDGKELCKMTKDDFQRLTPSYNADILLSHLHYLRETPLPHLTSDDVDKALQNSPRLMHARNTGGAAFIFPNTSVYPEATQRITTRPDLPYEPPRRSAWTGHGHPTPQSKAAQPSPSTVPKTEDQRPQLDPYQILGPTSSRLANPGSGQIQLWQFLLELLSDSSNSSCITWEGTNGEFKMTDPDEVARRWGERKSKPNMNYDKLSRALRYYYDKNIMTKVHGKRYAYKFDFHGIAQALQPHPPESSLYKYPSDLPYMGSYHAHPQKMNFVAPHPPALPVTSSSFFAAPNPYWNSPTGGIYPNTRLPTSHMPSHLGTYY
# Outline: as §1
# [5] = biological target: ELF1 (Homo sapiens, UniProt P32519 1-619); settings: protein: recombinant; tags: N-terminal GST; dsDNA, one strand shown
# Outline: as §1
# [6] = biological target: T5, EHF (Homo sapiens, UniProt Q9NZC4 1-300); settings: protein: recombinant; tags: N-terminal GST; dsDNA, one strand shown
# T5 sequence: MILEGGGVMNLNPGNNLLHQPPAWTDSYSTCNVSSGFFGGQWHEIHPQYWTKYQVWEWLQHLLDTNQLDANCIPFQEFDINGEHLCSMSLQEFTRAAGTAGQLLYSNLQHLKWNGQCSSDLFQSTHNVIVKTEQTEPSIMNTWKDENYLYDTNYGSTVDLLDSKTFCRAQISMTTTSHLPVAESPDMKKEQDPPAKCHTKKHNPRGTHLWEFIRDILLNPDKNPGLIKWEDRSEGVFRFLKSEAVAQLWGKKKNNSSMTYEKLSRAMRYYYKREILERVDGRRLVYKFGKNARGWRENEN
# Outline: as §1
# [7] = biological target: SPI1 (Homo sapiens, UniProt P17947 1-270); settings: protein: recombinant; tags: N-terminal GST; dsDNA, one strand shown
# Outline: as §1
# [8] = biological target: SPIB (Homo sapiens, UniProt Q01892 1-262); settings: protein: recombinant; tags: N-terminal GST; dsDNA, one strand shown
# Outline: as §1
# [9] = biological target: T6, ELK3 (Homo sapiens, UniProt P41970 1-407); settings: protein: recombinant; tags: N-terminal GST; dsDNA, one strand shown
# T6 sequence: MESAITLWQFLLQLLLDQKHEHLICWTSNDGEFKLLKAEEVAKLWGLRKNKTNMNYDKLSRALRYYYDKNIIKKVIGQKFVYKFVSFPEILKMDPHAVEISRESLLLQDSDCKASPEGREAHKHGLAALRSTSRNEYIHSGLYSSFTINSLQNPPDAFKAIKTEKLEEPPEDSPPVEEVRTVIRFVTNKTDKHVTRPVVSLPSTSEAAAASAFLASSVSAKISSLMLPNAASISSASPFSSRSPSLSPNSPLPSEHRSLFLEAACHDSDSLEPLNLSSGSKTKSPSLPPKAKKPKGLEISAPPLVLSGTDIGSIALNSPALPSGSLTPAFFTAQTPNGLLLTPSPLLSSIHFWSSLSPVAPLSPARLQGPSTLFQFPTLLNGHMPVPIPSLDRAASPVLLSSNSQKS
# Outline: as §1
# [10] = biological target: T7, FEV (Homo sapiens, UniProt Q99581 1-238); settings: protein: recombinant; tags: N-terminal GST; dsDNA, one strand shown
# T7 sequence: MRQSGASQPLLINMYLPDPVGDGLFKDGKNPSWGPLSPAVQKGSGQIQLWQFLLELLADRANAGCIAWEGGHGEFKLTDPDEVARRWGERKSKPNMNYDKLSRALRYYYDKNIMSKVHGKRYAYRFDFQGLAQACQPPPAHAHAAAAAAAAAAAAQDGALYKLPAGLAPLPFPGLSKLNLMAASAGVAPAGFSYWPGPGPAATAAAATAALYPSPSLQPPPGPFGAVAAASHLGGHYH
# Outline: as §1
# [11] = biological target: ETV5 (Homo sapiens, UniProt P41161 1-510); settings: protein: recombinant; tags: N-terminal GST; dsDNA, one strand shown
# Outline: as §1
# [12] = biological target: HSF1 (Homo sapiens, UniProt Q00613 1-529); settings: protein: recombinant; tags: N-terminal GST; chain copies: 3; dsDNA, one strand shown
# Outline: as §1
# [13] = biological target: T8, SPIC (Homo sapiens, UniProt Q8N5J4 1-248); settings: protein: recombinant; tags: N-terminal GST; dsDNA, one strand shown
# T8 sequence: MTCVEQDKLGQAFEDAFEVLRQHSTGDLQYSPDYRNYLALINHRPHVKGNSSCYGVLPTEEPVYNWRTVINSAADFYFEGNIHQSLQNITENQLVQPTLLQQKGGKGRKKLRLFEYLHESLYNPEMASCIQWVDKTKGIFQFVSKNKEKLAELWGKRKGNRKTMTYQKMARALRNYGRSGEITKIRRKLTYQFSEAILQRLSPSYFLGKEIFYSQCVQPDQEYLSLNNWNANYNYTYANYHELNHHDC
# Outline: as §1
# [14] = biological target: ELF4 (Homo sapiens, UniProt Q99607 1-663); settings: protein: recombinant; tags: N-terminal GST; dsDNA, one strand shown
# Outline: as §1
# [15] = biological target: T9, ELK4 (Homo sapiens, UniProt P28324-2 1-405); settings: protein: recombinant; tags: N-terminal GST; dsDNA, one strand shown
# T9 sequence: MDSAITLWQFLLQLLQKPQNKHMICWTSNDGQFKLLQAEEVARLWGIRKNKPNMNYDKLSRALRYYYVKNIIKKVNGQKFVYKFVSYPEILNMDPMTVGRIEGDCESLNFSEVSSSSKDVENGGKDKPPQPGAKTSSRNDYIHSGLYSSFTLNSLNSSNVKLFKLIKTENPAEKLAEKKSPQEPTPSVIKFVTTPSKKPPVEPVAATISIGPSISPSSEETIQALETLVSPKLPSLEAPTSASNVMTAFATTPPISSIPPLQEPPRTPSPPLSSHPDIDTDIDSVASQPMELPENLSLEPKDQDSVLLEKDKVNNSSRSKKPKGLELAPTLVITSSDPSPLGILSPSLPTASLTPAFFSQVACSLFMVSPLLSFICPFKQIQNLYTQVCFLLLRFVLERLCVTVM
# Outline: as §1
# [16] = biological target: T10, ETV2 (Homo sapiens, UniProt O00321 1-342); settings: protein: recombinant; tags: N-terminal GST; dsDNA, one strand shown
# T10 sequence: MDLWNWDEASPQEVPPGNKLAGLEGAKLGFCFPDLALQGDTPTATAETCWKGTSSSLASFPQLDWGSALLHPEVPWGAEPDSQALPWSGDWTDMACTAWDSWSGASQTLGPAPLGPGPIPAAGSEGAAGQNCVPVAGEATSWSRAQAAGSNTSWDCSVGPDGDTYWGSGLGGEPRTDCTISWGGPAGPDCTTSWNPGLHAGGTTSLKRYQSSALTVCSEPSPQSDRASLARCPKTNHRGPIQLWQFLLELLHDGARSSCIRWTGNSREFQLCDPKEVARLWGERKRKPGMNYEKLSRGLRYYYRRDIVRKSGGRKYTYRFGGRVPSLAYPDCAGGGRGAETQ
# Outline: as §1
# [17] = biological target: T11, ELF3 (Homo sapiens, UniProt P78545 1-371); settings: protein: recombinant; tags: N-terminal GST; dsDNA, one strand shown
# T11 sequence: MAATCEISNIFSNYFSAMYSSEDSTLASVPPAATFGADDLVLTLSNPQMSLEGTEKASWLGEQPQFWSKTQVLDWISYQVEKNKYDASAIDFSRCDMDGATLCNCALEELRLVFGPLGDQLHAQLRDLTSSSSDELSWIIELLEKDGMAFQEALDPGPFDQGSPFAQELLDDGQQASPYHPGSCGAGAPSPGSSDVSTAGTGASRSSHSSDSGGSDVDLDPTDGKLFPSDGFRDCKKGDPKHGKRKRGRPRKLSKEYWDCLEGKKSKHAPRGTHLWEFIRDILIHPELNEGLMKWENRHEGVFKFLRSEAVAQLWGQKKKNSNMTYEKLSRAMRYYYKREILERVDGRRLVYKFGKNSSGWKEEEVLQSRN
# Outline: as §1
# [18] = biological target: CRX (Homo sapiens, UniProt O43186 1-299); settings: protein: recombinant; tags: N-terminal GST; dsDNA, one strand shown
# Outline: as §1
# [19] = biological target: ETV1 (Homo sapiens, UniProt P50549 1-477); settings: protein: recombinant; tags: N-terminal GST; dsDNA, one strand shown
# Outline: as §1
# Chain of ETV5 (P41161 whole entry): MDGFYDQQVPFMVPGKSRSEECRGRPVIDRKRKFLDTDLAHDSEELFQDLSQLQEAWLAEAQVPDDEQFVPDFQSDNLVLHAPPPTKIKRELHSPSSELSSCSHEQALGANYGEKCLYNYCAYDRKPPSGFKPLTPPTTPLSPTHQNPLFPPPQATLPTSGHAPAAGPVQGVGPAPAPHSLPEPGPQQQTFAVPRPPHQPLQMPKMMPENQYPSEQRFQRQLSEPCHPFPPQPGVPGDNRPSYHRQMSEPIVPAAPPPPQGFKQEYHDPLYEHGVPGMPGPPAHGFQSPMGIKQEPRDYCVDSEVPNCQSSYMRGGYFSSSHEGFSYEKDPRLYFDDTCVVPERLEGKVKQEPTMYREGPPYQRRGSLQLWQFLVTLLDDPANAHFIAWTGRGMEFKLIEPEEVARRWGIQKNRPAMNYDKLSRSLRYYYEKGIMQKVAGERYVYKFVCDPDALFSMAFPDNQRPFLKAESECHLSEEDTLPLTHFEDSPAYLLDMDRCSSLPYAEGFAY
# Chain of HSF1 (Q00613 whole entry): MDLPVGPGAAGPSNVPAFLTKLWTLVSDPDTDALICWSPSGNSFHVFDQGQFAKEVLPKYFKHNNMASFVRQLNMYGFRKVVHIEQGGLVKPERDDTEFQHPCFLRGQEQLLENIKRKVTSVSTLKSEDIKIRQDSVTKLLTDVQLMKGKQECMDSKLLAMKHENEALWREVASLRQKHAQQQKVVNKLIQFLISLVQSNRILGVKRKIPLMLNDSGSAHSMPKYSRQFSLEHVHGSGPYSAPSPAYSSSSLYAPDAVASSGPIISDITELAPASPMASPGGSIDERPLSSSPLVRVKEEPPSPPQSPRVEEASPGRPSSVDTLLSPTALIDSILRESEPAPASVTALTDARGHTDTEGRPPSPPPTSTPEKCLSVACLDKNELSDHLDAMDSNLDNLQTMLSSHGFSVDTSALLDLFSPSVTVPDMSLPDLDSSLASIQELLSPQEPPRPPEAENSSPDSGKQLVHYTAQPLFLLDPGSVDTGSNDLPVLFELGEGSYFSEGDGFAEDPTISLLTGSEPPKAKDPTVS
# Chain of ELF1 (P32519 whole entry): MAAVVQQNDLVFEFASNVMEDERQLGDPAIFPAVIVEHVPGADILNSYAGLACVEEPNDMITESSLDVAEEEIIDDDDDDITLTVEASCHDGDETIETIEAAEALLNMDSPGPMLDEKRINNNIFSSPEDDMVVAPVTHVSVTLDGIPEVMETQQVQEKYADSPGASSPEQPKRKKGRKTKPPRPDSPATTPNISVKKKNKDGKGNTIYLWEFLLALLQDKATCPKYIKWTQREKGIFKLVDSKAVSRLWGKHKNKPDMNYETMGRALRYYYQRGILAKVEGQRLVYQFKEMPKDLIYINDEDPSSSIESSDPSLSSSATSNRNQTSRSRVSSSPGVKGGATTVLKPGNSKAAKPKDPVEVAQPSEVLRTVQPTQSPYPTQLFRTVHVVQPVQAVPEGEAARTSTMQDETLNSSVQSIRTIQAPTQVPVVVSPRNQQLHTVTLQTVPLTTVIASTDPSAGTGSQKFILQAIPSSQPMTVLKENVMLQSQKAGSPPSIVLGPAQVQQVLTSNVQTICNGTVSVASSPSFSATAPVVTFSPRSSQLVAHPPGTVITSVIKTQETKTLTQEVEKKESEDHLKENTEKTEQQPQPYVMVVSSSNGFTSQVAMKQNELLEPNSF
# Chain of SPIB (Q01892 whole entry): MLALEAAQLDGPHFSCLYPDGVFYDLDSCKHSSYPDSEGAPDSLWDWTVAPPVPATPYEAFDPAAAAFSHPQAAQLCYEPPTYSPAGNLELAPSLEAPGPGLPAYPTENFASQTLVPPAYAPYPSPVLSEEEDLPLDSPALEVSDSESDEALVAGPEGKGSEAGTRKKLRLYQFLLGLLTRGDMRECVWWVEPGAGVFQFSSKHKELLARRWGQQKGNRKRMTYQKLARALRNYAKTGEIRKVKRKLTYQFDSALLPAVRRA
# Chain of CRX (O43186 whole entry): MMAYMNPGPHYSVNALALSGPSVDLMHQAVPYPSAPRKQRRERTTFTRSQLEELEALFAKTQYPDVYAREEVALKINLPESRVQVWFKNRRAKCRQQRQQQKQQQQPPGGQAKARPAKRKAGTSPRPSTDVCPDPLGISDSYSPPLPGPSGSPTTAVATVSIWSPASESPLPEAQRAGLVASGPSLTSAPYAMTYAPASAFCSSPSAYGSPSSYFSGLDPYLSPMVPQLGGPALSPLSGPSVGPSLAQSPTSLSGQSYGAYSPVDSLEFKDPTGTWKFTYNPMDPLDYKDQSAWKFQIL
# Chain of ETV1 (P50549 whole entry): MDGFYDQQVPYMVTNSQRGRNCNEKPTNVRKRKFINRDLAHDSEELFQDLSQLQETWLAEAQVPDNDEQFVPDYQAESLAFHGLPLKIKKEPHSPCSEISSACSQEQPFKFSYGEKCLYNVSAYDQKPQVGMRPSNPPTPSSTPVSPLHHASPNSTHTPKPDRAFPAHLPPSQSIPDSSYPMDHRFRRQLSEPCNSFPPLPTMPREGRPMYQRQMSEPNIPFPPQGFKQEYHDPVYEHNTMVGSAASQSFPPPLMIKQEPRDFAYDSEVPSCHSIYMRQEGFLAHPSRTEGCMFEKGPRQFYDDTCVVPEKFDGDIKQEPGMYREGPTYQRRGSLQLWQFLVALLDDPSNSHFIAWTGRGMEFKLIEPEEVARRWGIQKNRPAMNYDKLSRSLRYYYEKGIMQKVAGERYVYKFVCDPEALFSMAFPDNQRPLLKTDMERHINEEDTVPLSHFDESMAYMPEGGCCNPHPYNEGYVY
# Chain of ELF4 (Q99607 whole entry): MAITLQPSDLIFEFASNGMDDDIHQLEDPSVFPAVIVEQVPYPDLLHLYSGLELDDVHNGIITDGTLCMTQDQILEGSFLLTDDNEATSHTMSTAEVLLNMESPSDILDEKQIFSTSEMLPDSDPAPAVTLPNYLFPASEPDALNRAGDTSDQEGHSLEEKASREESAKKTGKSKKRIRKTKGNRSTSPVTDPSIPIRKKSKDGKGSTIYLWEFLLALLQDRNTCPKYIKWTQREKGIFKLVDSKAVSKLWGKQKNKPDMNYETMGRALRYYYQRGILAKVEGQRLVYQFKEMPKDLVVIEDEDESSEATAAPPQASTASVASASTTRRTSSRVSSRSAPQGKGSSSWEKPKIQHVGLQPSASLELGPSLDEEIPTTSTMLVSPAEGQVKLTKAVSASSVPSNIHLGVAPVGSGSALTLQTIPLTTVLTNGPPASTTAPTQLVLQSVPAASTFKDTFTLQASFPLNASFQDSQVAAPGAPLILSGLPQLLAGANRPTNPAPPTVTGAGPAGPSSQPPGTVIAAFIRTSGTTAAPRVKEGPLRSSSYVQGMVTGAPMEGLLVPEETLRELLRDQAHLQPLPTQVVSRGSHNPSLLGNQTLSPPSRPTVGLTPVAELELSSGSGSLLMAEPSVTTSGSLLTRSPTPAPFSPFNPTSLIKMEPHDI
sequence,measurement,setting,value
CCTTTC,binding signal,[1],"1.76 fold enrichment (6-mer frequency, TF over GST control)"
same,binding signal,[2],"1.57 fold enrichment (6-mer frequency, TF over GST control)"
same,binding signal,[3],"1.61 fold enrichment (6-mer frequency, TF over GST control)"
same,binding signal,[4],"1.62 fold enrichment (6-mer frequency, TF over GST control)"
same,binding signal,[5],"1.57 fold enrichment (6-mer frequency, TF over GST control)"
same,binding signal,[6],"1.57 fold enrichment (6-mer frequency, TF over GST control)"
same,binding signal,[7],"1.64 fold enrichment (6-mer frequency, TF over GST control)"
same,binding signal,[8],"1.7 fold enrichment (6-mer frequency, TF over GST control)"
same,binding signal,[9],"1.64 fold enrichment (6-mer frequency, TF over GST control)"
same,binding signal,[10],"1.71 fold enrichment (6-mer frequency, TF over GST control)"
same,binding signal,[11],"1.51 fold enrichment (6-mer frequency, TF over GST control)"
same,binding signal,[12],"1.43 fold enrichment (6-mer frequency, TF over GST control)"
same,binding signal,[13],"1.65 fold enrichment (6-mer frequency, TF over GST control)"
same,binding signal,[14],"1.68 fold enrichment (6-mer frequency, TF over GST control)"
same,binding signal,[15],"1.64 fold enrichment (6-mer frequency, TF over GST control)"
same,binding signal,[16],"1.56 fold enrichment (6-mer frequency, TF over GST control)"
same,binding signal,[17],"1.42 fold enrichment (6-mer frequency, TF over GST control)"
same,binding signal,[18],"1.27 fold enrichment (6-mer frequency, TF over GST control)"
same,binding signal,[19],"1.5 fold enrichment (6-mer frequency, TF over GST control)"
